PubChem BioAssay
Results filed as inconclusive are left out. The source made the active and inactive calls.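 Rule for the calls, unless noted: active = differentiation response of at least 50%, scaled between solvent and reference control, from cells with both markers; inactive = the rest.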

Columns and labels:
[1] = rapamycin-like changes in RPL19A-GFP expression – cell-based, S. cerevisiae, multiplex flow cytometry, primary screen (AID 1862; in the data active = percent of DMSO control GFP below about 86%;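 note: lower values mimic rapamycin by blocking the RPL19A rise seen in DMSO cells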); settings: S. cerevisiae RPL19A-GFP strain, flow cytometry fluorescence, 3 h; at 10 µM; stronger effect = lower value
[2] = TOR pathway GLN3 branch reporter MEP2-GFP changes – S. cerevisiae, multiplex flow cytometry, primary screen (AID 1867;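 active = GFP response, as percent of the DMSO control, above the screen-wide mean plus 3 SD, about 139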;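 note: median GFP channel fluorescence of barcode-gated MEP2-GFP cells measured by flow cytometry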); settings: S. cerevisiae MEP2-GFP strain, 3 h, at 10 µM, stronger effect = higher value, 100% means same as DMSO wells
[3] = TOR pathway RTG branch CIT2 reporter changes – S. cerevisiae, GFP fusion, multiplex flow cytometry, primary screen (AID 1870;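 active = percent response above a set limit, the screen-wide mean plus 3 SD, cut at about 130% in these data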;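 note: barcoded CIT2-GFP strain pooled with four other GFP strains with rapamycin as positive control; median GFP fluorescence per well over plate mean of DMSO wells so 100% = DMSO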); settings: S. cerevisiae CIT2-GFP expression, 3 h, at 10 µM, stronger effect = higher value
[4] = TOR pathway LAP4-GFP level changes – S. cerevisiae, multiplex flow cytometry, primary screen (AID 1873;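 active = GFP signal, as percent of the solvent control, above the screen mean plus 3 SD, about 149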); settings: S. cerevisiae LAP4-GFP expression, 3 h, at 10 µM, stronger effect = higher value
[5] = yeast AGP1-GFP level changes, GLN3 branch – cell-based, multiplex flow cytometry, S. cerevisiae, primary screen (AID 1887;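 active = GFP signal above the screen-wide mean plus 3 SD, that is over about 124.5% of the solvent control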;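 note: AGP1-GFP fusion strain of S. cerevisiae within a five-strain barcoded multiplex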); settings: 3 h, at 10 µM, stronger effect = higher value
[6] = reduced mouse 2C T cell binding to pMHC/ICAM-1 vesicles – MLPCN validation set, flow cytometry, LFA-1/ICAM-1 modulator project, pilot screen (AID 2523;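 active = response below a set limit, under 55% cells CD8-positive and vesicle-bound, and CD8 cells' 90th-percentile brightness under 279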;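 for vesicle binding response: mean PE anti-B7-1 fluorescence of CD8+ cells relative to row control; 100% = QL9-loaded vesicles with DMSO vehicle in the same plate row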); settings: 2C mouse CD8+ T cells, at 7 µM, stronger effect = lower value; double positive events: measured here: CD8+/vesicle+ event percentage
[7] = biological target: Integrin beta-1 (Homo sapiens) + Integrin alpha-4 (Homo sapiens) (UniProt P13612+P05556); test: alpha4beta1 integrin LIBS antibody binding reduction – U937 cells, HUTS-21 mAb, flow cytometry, validation set, VLA-4 allosteric modulator project, pilot screen (AID 2674;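 active = inhibition above 50%, about 3 SD of the validation set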;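 note: antibody binding induced by the VLA-4 ligand LDV present at three times its Kd; 0% = LDV ligand with antibody and no compound and 100% = antibody without LDV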); settings: HUTS-21 LIBS mAb binding, at 6.7 µM, stronger effect = higher value, binding induced by LDV ligand
Integrin beta-1 (Homo sapiens) + Integrin alpha-4 (Homo sapiens), sequence (P05556 whole entry, looked up): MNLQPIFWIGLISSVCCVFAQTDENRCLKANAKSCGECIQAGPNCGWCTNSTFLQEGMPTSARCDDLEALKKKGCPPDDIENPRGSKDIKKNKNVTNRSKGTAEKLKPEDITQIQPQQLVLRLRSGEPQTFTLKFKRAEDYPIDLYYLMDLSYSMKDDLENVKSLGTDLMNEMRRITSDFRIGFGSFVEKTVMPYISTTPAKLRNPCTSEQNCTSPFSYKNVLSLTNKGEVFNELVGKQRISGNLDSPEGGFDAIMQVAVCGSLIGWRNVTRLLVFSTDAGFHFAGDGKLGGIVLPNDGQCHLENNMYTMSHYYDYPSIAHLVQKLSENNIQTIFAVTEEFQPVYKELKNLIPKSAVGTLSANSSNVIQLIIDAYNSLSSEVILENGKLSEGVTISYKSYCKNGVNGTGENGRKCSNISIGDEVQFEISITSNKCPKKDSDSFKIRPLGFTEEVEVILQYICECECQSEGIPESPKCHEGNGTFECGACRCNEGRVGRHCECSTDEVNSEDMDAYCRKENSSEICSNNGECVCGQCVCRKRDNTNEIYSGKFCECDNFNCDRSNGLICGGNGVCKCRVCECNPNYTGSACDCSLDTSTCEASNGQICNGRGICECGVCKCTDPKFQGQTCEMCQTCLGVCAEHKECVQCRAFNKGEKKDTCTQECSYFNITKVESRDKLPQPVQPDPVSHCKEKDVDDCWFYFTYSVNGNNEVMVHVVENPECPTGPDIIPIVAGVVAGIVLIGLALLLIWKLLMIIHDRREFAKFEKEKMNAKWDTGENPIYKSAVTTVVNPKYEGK
Integrin beta-1 (Homo sapiens) + Integrin alpha-4 (Homo sapiens), sequence (P13612 whole entry, looked up): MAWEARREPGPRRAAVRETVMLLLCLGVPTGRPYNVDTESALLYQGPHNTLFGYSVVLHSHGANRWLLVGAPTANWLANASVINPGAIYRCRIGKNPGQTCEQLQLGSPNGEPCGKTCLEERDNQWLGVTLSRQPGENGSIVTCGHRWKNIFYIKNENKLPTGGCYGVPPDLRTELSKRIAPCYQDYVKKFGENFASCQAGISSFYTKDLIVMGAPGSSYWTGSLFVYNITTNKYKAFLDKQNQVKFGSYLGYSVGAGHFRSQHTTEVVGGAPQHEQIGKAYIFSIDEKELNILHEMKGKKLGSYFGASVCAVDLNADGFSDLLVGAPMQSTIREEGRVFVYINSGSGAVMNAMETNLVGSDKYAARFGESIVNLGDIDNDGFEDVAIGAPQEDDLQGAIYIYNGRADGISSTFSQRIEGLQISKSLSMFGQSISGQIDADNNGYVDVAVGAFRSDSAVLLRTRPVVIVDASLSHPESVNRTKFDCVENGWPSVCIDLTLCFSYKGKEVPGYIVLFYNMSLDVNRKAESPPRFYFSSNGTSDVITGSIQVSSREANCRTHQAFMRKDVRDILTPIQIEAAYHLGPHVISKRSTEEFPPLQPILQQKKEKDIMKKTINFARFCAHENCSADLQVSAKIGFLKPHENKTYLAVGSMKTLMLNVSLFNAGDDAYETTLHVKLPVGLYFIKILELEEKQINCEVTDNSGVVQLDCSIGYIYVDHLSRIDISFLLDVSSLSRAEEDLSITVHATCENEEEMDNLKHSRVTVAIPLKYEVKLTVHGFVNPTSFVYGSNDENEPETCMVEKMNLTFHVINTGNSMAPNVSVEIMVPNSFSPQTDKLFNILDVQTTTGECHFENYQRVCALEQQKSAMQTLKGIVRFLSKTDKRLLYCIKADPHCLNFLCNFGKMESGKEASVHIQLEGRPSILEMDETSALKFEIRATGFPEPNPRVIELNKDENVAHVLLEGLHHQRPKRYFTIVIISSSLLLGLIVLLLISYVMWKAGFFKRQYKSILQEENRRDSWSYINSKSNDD

[8] = calorie-restriction mimetic ROS inhibitors, yeast – validation compound set, pilot screen (AID 2706;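 active = superoxide response below 65% of plate, a cut near 3 SD across the whole screen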;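 note: yeast exposed to compound for one week at 30 degrees C before staining; 100% = mean of all compound wells on the same plate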); settings: S. cerevisiae aging, superoxide DHE fluorescence; at 10 µM; stronger effect = lower value
[9] = biological target: Beta-adrenergic receptor kinase 1 (Homo sapiens) (UniProt P25098); test: GRK2 binders displacing RNA aptamer, biochemical, validation, human GRK2, bead flow cytometry (AID 488806;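 active = aptamer binding inhibition above 30%, about 3 SD of noise from non-fluorescent compounds; inactive = inhibition at or below 30%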); settings: bead-bound GRK2, FAM-aptamer displacement, at 10 µM, stronger effect = higher value
Beta-adrenergic receptor kinase 1 (Homo sapiens), sequence (P25098 whole entry, looked up): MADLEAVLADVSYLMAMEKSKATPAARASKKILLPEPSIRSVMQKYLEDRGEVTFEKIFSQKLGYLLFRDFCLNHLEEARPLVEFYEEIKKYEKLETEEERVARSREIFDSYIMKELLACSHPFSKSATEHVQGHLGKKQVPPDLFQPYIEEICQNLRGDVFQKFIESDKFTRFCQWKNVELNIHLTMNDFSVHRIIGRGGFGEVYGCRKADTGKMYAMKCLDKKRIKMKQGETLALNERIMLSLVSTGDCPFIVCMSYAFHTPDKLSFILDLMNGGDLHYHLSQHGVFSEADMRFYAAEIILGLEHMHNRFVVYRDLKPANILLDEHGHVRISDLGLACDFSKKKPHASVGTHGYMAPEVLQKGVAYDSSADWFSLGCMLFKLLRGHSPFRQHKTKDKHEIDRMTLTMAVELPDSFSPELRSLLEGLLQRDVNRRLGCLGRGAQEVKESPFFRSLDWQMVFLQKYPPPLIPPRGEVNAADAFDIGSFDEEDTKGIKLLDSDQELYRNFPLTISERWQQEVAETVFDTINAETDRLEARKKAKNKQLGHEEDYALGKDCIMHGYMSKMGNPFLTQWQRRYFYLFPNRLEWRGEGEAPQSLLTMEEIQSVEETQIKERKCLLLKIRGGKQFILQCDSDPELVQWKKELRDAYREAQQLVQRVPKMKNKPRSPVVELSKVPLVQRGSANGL

[10] = biological target: Beta-2 adrenergic receptor (Homo sapiens) (UniProt P07550); test: agonist-induced loss of surface beta2AR – cell-based, FAP fluorogen, flow cytometry, validation set, pilot screen (AID 504459;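 active = percent response above 42, roughly 3 SD of non-fluorescent test compounds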;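 note: agonist-driven loss of surface beta2AR via internalization measured by FAP dye flow cytometry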); settings: Am2.2-beta2AR cells, at 10 µM, stronger effect = higher value
Beta-2 adrenergic receptor (Homo sapiens), sequence (P07550 whole entry, looked up): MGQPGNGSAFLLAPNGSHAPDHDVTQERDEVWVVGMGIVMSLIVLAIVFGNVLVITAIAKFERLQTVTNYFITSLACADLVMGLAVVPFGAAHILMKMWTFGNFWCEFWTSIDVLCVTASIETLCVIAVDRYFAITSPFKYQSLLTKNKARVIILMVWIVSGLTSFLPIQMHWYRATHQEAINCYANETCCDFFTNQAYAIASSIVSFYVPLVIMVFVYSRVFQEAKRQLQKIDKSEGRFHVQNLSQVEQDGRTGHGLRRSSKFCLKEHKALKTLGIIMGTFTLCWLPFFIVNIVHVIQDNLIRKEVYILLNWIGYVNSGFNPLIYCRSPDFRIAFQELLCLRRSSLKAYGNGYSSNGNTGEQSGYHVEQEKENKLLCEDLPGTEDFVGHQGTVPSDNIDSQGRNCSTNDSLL

[11] = biological target: AP-2 complex subunit beta (Homo sapiens) (UniProt P63010); test: beta-arrestin/AP2 interaction blockers – biochemical, validation set, GST-AP2 beads, flow cytometry, pilot screen (AID 504541;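 active = inhibition above 54%, about 3 SD of non-fluorescent compounds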;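 note: AP2 carries R879A mutation and is captured from E. coli lysate; bead-bound FITC arrestin peptide fluorescence measuring arrestin peptide binding to AP2; 0% = DMSO wells and 100% = excess unlabeled arrestin peptide control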); settings: FITC arrestin peptide, at 10 µM, stronger effect = higher value, AP2 beta2 appendage fragment, R879A mutant
AP-2 complex subunit beta (Homo sapiens), sequence (P63010 whole entry, looked up, the tested form may be a part, one chain of several): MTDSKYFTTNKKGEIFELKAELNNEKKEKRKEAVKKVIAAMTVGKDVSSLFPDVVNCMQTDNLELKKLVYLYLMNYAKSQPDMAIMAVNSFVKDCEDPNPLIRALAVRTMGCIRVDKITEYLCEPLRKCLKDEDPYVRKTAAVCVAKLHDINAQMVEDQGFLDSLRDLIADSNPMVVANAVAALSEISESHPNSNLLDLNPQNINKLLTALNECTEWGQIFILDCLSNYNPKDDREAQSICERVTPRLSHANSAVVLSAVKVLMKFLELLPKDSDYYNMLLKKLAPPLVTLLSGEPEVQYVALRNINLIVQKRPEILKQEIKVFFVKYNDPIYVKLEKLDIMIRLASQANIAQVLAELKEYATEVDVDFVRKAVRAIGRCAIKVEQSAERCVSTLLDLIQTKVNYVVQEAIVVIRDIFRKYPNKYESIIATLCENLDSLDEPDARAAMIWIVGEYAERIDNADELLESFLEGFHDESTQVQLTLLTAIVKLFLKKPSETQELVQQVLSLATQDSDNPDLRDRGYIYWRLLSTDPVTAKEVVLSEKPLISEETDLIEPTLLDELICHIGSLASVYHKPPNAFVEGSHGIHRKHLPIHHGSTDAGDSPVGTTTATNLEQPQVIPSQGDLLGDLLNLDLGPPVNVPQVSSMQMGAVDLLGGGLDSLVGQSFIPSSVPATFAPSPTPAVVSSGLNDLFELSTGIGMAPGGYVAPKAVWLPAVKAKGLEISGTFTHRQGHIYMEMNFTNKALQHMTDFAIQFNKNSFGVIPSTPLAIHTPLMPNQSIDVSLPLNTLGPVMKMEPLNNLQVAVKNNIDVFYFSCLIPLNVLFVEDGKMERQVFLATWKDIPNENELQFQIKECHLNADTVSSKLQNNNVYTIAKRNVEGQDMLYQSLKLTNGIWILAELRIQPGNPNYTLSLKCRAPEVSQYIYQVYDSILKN

[12] = cytosolic pH regulators acting via V-ATPase – S. cerevisiae, pHLuorin, HTS validation (AID 504600; in the data active = response above about 15%;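 note: plate controls were DMSO for no effect and reference compound for full effect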); settings: V-ATPase proton transport, at 10 µM, stronger effect = higher value
[13] = test system: anti-desmoglein-3 scFv antibody binding to human DSG3; test: blockers of pathogenic pemphigus antibody–desmoglein-3 binding – biochemical, validation compound set, bead-based, flow cytometry, pilot screen (AID 588368;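 active = binding below the plate cutoff, the plate median minus 3 SD, with a reading above zero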;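 note: signal is the median channel fluorescence of bead-bound GFP antibody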); settings: Protein G beads, DSG3-Fc, scFv-GFP binding, at 10 µM, stronger effect = lower value
[14] = Nile Red efflux blockade in pump-expressing yeast – validation compound set, multiplex, phenotypic, pilot screen (AID 588506;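 active = efflux inhibition above 0.42, the validation set average plus 4 SD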;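 note: Nile Red retained in cells so higher fluorescence means more efflux inhibition; 0 = negative control wells and 1 = enniatin B 25 µM full block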); settings: S. cerevisiae pump-expressing triplex, Nile Red efflux flow cytometry; at 10 µM; stronger effect = higher value; the pumps come from Candida albicans
[15] = biological target: ATP-binding cassette sub-family B member 6 (Homo sapiens) (UniProt Q9NP58); test: blockers of ABCB6-driven porphyrin uptake – K562-ABCB6 cells, flow cytometry, validation set, pilot screen (AID 588550;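 active = inhibition above the screen-wide mean plus 3 SD, about 51%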;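 note: 0% = DMSO wells and 100% = benzethonium chloride 70 µM positive control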); settings: K562-ABCB6 porphyrin accumulation, 1 h, at 10 µM, stronger effect = higher value
ATP-binding cassette sub-family B member 6 (Homo sapiens), sequence (Q9NP58 whole entry, looked up): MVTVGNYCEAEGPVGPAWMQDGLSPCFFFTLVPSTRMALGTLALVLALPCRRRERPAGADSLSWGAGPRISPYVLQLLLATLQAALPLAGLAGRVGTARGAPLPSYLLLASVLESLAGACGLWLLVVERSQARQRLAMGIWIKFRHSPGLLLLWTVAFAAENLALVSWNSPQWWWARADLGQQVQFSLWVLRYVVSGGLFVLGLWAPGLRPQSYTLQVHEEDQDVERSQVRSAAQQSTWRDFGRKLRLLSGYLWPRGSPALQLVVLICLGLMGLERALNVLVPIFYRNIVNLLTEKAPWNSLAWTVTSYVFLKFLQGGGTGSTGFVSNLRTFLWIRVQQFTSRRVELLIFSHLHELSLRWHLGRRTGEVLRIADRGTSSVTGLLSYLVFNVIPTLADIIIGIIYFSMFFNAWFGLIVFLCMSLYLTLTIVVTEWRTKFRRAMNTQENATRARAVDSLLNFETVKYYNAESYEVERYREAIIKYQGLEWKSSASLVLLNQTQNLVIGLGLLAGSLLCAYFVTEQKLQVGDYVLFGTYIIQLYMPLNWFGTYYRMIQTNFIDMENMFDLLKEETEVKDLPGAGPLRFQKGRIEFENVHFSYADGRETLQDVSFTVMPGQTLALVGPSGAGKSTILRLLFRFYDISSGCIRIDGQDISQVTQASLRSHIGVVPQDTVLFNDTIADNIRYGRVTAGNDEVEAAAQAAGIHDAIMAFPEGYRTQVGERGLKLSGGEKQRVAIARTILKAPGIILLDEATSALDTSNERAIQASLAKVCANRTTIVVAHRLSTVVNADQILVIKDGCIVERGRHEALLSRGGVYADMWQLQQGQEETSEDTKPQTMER

[16] = AML differentiation inducers, ER-HoxA9 marrow cells – cell-based, GFP/MAC1 double positive, flow cytometry, validation set, primary screen (AID 588685); settings: stronger effect = higher value, normalized: vehicle 0, fulvestrant 100;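 note: compound exposure lasts four days before antibody staining and flow analysis; 0% = DMSO wells and 100% = 5 µM fulvestrant positive control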

Structure (SMILES): COc1ccc(NS(=O)(=O)c2ccc(N)cc2)nn1
- percent of DMSO control GFP [1]: 97.3% (inactive)
- GFP response vs DMSO [2]: 104% (inactive)
- percent response of DMSO control [3]: 92.9% (inactive)
- GFP response vs DMSO [4]: 120% (inactive)
- GFP response, % of DMSO [5]: 102% (inactive)
- double positive events [6]: 56.9%
- vesicle binding response [6]: 162% (inactive)
- inhibition [7]: 5.03% (inactive)
- superoxide response (% of plate) [8]: 91.9% (inactive)
- aptamer binding inhibition [9]: 6% (inactive)
- response [10]: -5.23% (inactive)
- inhibition [11]: 4.72% (inactive)
- response [12]: 3.89% (inactive)
- binding (% of control) [13]: 102% (inactive)
- efflux inhibition (fraction of control) [14]: -0.17 (inactive)
- inhibition [15]: 2% (inactive)
- differentiation response [16]: -12% (inactive)

Structure (SMILES): COc1ccc(C(=O)COc2ccc(F)cc2)c(O)c1
- percent of DMSO control GFP [1]: 106% (inactive)
- GFP response vs DMSO [2]: 98.3% (inactive)
- percent response of DMSO control [3]: 106% (inactive)
- GFP response vs DMSO [4]: 96% (inactive)
- GFP response, % of DMSO [5]: 97.6% (inactive)
- double positive events [6]: 60.6%
- vesicle binding response [6]: 253% (inactive)
- inhibition [7]: -7.72% (inactive)
- superoxide response (% of plate) [8]: 86.7% (inactive)
- aptamer binding inhibition [9]: 1% (inactive)
- response [10]: -9.67% (inactive)
- inhibition [11]: 1.75% (inactive)
- response [12]: 2.77% (inactive)
- binding (% of control) [13]: 94.5% (inactive)
- efflux inhibition (fraction of control) [14]: -0.04 (inactive)
- inhibition [15]: 1% (inactive)
- differentiation response [16]: 1.22% (inactive)

Structure (SMILES): Nc1nc(Cl)nc2c1ncn2[C@@H]1O[C@H](CO)[C@@H](O)[C@H]1O
- percent of DMSO control GFP [1]: 92.4% (inactive)
- GFP response vs DMSO [2]: 128% (inactive)
- percent response of DMSO control [3]: 101% (inactive)
- GFP response vs DMSO [4]: 80.3% (inactive)
- GFP response, % of DMSO [5]: 102% (inactive)
- double positive events [6]: 57.5%
- vesicle binding response [6]: 109% (inactive)
- inhibition [7]: 2.58% (inactive)
- superoxide response (% of plate) [8]: 95.9% (inactive)
- aptamer binding inhibition [9]: 6% (inactive)
- response [10]: -6.94% (inactive)
- inhibition [11]: 1.36% (inactive)
- response [12]: 10.6% (inactive)
- binding (% of control) [13]: 104% (inactive)
- efflux inhibition (fraction of control) [14]: 0.3 (inactive)
- inhibition [15]: 9% (inactive)
- differentiation response [16]: 1.64% (inactive)

Structure (SMILES): CC1(C)CC(NCc2ccccc2)CCO1 (centres undefined)
- percent of DMSO control GFP [1]: 103% (inactive)
- GFP response vs DMSO [2]: 97.6% (inactive)
- percent response of DMSO control [3]: 96.4% (inactive)
- GFP response vs DMSO [4]: 101% (inactive)
- GFP response, % of DMSO [5]: 114% (inactive)
- double positive events [6]: 60.6%
- vesicle binding response [6]: 226% (inactive)
- inhibition [7]: 13.4% (inactive)
- superoxide response (% of plate) [8]: 94.9% (inactive)
- aptamer binding inhibition [9]: 0% (inactive)
- response [10]: -7.51% (inactive)
- inhibition [11]: 60.9% (active)
- response [12]: 5.23% (inactive)
- binding (% of control) [13]: 101% (inactive)
- efflux inhibition (fraction of control) [14]: 0.04 (inactive)
- inhibition [15]: 4% (inactive)
- differentiation response [16]: -7.94% (inactive)

Structure (SMILES): CC(C)C(CCN1C(=O)CCC1=O)C1CCOC(C)(C)C1 (centres undefined)
- percent of DMSO control GFP [1]: 103% (inactive)
- GFP response vs DMSO [2]: 104% (inactive)
- percent response of DMSO control [3]: 100% (inactive)
- GFP response vs DMSO [4]: 95.8% (inactive)
- GFP response, % of DMSO [5]: 101% (inactive)
- double positive events [6]: 62.8%
- vesicle binding response [6]: 130% (inactive)
- inhibition [7]: 3.98% (inactive)
- superoxide response (% of plate) [8]: 103% (inactive)
- aptamer binding inhibition [9]: 11% (inactive)
- response [10]: -1.22% (inactive)
- inhibition [11]: -12.4% (inactive)
- response [12]: -0.12% (inactive)
- binding (% of control) [13]: 98.8% (inactive)
- efflux inhibition (fraction of control) [14]: 0.42 (inactive)
- inhibition [15]: 10% (inactive)
- differentiation response [16]: 4.97% (inactive)

Structure (SMILES): Cc1nc(NC(CC(C)C)C(=O)O)c2nc(C)oc2n1 (centres undefined)
- percent of DMSO control GFP [1]: 97.4% (inactive)
- GFP response vs DMSO [2]: 111% (inactive)
- percent response of DMSO control [3]: 90.1% (inactive)
- GFP response vs DMSO [4]: 120% (inactive)
- GFP response, % of DMSO [5]: 101% (inactive)
- double positive events [6]: 57.6%
- vesicle binding response [6]: 121% (inactive)
- inhibition [7]: -5.89% (inactive)
- superoxide response (% of plate) [8]: 95.4% (inactive)
- aptamer binding inhibition [9]: 7% (inactive)
- response [10]: 3.8% (inactive)
- inhibition [11]: 4.51% (inactive)
- response [12]: 3.4% (inactive)
- binding (% of control) [13]: 102% (inactive)
- efflux inhibition (fraction of control) [14]: -0.13 (inactive)
- inhibition [15]: 6% (inactive)
- differentiation response [16]: -28% (inactive)

Structure (SMILES): COc1ccc(C2NC(C(=O)O)Cc3c2[nH]c2ccccc32)cc1CN1CCN(c2ccc(F)cc2)CC1 (centres undefined)
- percent of DMSO control GFP [1]: 104% (inactive)
- GFP response vs DMSO [2]: 98.3% (inactive)
- percent response of DMSO control [3]: 113% (inactive)
- GFP response vs DMSO [4]: 102% (inactive)
- GFP response, % of DMSO [5]: 104% (inactive)
- double positive events [6]: 63.4%
- vesicle binding response [6]: 242% (inactive)
- inhibition [7]: -0.45% (inactive)
- superoxide response (% of plate) [8]: 94.5% (inactive)
- aptamer binding inhibition [9]: -6% (inactive)
- response [10]: 6.62% (inactive)
- inhibition [11]: -4.95% (inactive)
- response [12]: 2.85% (inactive)
- binding (% of control) [13]: 102% (inactive)
- efflux inhibition (fraction of control) [14]: -0.07 (inactive)
- inhibition [15]: 1% (inactive)
- differentiation response [16]: 1.22% (inactive)
